Consider 54 compounds from PubChem BioAssay AID540267 (National Center for Advancing Translational Sciences (NCATS), 2011).

Hit rate of the full screen: of about 340,000 compounds, about 530 (0.16%) were called active. Not shown: some 2% with an inconclusive outcome. The entries come from a sample that favours actives as a whole. Values without a mark were called inactive. Cut-off read from the data, not from the text of the source: active = activity change below about -80%; inconclusive = between about -30% and that limit; inactive = weaker than that.
% is set by controls: 0 for no effect and ±100 for the full control effect.

The experiment in a line: Small Molecules that selectively kill Giardia lamblia: qHTS.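 Note: parasites exposed to compound for two days anaerobically before the ATP read.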 The settings on record: Giardia lamblia trophozoite viability; at 7.66 µM; hits give low values. The source says: Giardia lamblia is a human pathogen afflicting impoverished nations, and the most common cause of outbreaks of diarrhea in the United States. Giardia has been classified by the CDC as a category B bioterrorism organism. The favored anti giardiasis drugs in the US are metronidazole or tinidazole, compounds that have undesirable side effects. Moreover, increasing resistance to drug regimes and recurrence are a concern. It is thus clear that alternative drug treatments are needed.
In a collaboration between the University of Maryland, College Park and the NIH Chemical Genomics Center, a bioluminescence Giardia viability assay based on the trophozoites' ATP content was developed. This assay is suitable for high throughput screening, and miniaturized the assay for compound screening in 1536-well plates. The goal of the project is to screen the Molecular Libraries Small Molecule Repository (MLSMR) for compounds that selectively kill Giardia trophozoites.
NIH Chemical Genomics Center [NCGC]
NIH Molecular Libraries Probe Centers Network [MLPCN]
Assay Submitter (PI): Osnat Herzberg, University of Maryland, College Park, MD.
1. Dispense 2 ul/well media
2. Dispense 23 nl/well compounds
3. Dispense 4 ul/well Giardia trophozoites at a concentration of 100 cells/well
4. Incubate 48 hrs at 37 deg C anaerobically
5. Dispense 4 ul/well ATPLite 1-Step Luminescence assay kit
6. Incubate 15-30 min at room temperature
7. Read luminescence signal on ViewLux plate reader
On the technique in general: In qHTS, concentration-response curves come from the screen itself.
For `Cc1ccc(-c2nc3ccccn3c2Nc2ccc(F)cc2)o1`, the activity change is 13.3%.

In the case of `COC(=O)C1=C(C(=O)c2ccc(C)cc2)C(c2ccccc2)n2nnnc2N1` (centres undefined), the activity change is 2.03%.

For `O=C(O)C1CC=CC2CCN(C3CCCCC3)C(=O)C21` (centres undefined), the activity change is -16.4%.

Take `Cc1ccc2oc(C(=O)N3CCN(C)C[C@@H]3C(C)C)c(C)c2c1`: the activity change was 11.8%.

Regarding `C[C@H](NC(=O)C1CCN(S(=O)(=O)c2ccccc2)CC1)C(=O)NCc1ccccc1`, the activity change was 10.6%.

In the case of `O=C(COc1ccccc1[N+](=O)[O-])N/N=C/c1ccc[nH]1`, the activity change is 5.97%.

Regarding `CC1CC(C)(C)CC2(C1)NC(=O)N(CC(=O)Nc1nccs1)C2=O` (centres undefined), the activity change is 7.14%.

`CC(=O)OCC(NC(=O)C(Cc1ccccc1)NC(=O)OC(C)(C)C)C1OC(n2ccc(=O)[nH]c2=O)C(OC(C)=O)C1OC(C)=O` (centres undefined): the activity change was -16.1%.

With `Cc1noc(NS(=O)(=O)c2ccc(NC(=O)c3oc4ccc(F)cc4c3C)cc2)c1C`, the activity change was 6.55%.

With `C=CCCN(C(Cc1ccccc1)C(=O)OC)S(=O)(=O)c1cc(Br)ccc1Br` (centres undefined), the activity change is -13%.

Take `CC/C(=C(/c1ccccc1)c1ccc(OCC[N+](C)(C)C)cc1)c1ccccc1`: the activity change was 8.29%.

With `CN(C)S(=O)(=O)c1cc(C(=O)Nc2ccn(C)n2)c(Cl)cc1Cl`, the activity change is 4.66%.

As for `OCCNc1ncnc2oc(-c3ccco3)c(-c3ccco3)c12`, the activity change was -2.77%.

Consider `OC[C@@H]1O[C@H](n2cnc3c(SCc4ccccc4)ncnc32)[C@H](O)[C@H]1O`, for which the activity change was 7.24%.

Turning to `O=C(NCCCN1CCOCC1)c1cn(-c2ccccc2)nc1-c1ccc(F)cc1`, the activity change is -14.8%.

In the case of `Cc1cccc(NS(=O)(=O)c2ccc(-c3cnc(C4CC4)o3)cc2)c1`, the activity change was 23.1%.

As to `Cc1noc(C)c1NC(=O)Nc1ccc2c(c1)C(=O)N([C@H](C)CO)C[C@H](C)[C@@H](CN(C)C(=O)Nc1ccc(C(F)(F)F)cc1)O2`, the activity change was 41.7%.

Regarding `O=C(c1ccco1)N(Cc1cccs1)c1ccc(O)cc1`, the activity change was -7.42%.

Turning to `CCN(CC)CCCNC(=O)c1c(O)c2cc(F)cc3c2n(c1=O)C(C)CC3` (centres undefined), the activity change was 31%.

For `N/C(=N/O)c1cccn1Cc1ccccc1[N+](=O)[O-]`, the activity change is -2.12%.

In the case of `O=C1CC(c2ccccc2)CC2=C1C(c1ccco1)n1nc(C(F)(F)F)nc1N2` (centres undefined), the activity change is 14.6%.

With `COc1ccc(CCn2c3c(c(=O)[nH]c2=S)CN(C(C)C)CN3)cc1OC`, the activity change is -2.67%.

Turning to `CCCN1CCC(=O)N(C(CSc2ccc(OC)cc2)Cc2ccccc2)CC1` (centres undefined), the activity change is -25.3%.

For `NS(=O)(=O)c1ccc(NC(=O)CSc2nnc3c(n2)[nH]c2ccccc23)cc1`, the activity change was -21.1%.

`COc1ccc2nc(N3CCN(C(=O)c4ccc([N+](=O)[O-])o4)CC3)sc2c1`: the activity change is -98.8% (active).

In the case of `O=[N+]([O-])c1cccc(/C=N/Nc2ncc(Br)cn2)c1`, the activity change is 23.3%.

Turning to `COC(=O)C(C)N=Cc1ccccc1` (centres undefined), the activity change was -3.67%.

Take `O=C(N/N=C/c1ccc([N+](=O)[O-])o1)c1cn(-c2ccccc2)nc1-c1ccc(F)cc1`: the activity change was -93% (active).

Consider `CCCNC(=O)c1onc(CSc2ccc(F)cc2)c1C(=O)NC(C)C`, for which the activity change was 23.4%.

Take `c1ccc2c(C[n+]3csc4ccccc43)cccc2c1`: the activity change is 3.49%.

Turning to `CS(=O)(=O)N(Cc1ccc(Cl)cc1)c1ccc(C(=O)NCCSCc2ccco2)cc1`, the activity change is 4.68%.

As for `Cc1ccc(S(=O)(=O)N2CCN(C(=O)CSc3cc(C)ccc3C)CC2)c(C)c1`, the activity change is -9.03%.

Take `COc1ccc(C(=O)Nc2cccc(NC(=O)c3ccc(OC)cc3OC)n2)c(OC)c1`: the activity change was -19%.

For the compound `C[C@H](CO)N1C[C@H](C)[C@H](CN(C)C(=O)Nc2ccc(C(F)(F)F)cc2)Oc2c(NC(=O)c3ccncc3)cccc2C1=O`, the activity change is -89.7% (active).

As for `[O-][n+]1ccc(OCc2ccccc2)cc1`, the activity change is 23.2%.

In the case of `O=C(Nc1cccc(Cl)c1)c1cc(S(=O)(=O)N2CCCCC2)c[nH]1`, the activity change was -28.5%.

With `O=C1C[C@@H](c2ccc3ccccc3c2)N1S(=O)(=O)c1ccccc1[N+](=O)[O-]`, the activity change was 0.869%.

With `COc1ccccc1Nc1cc(C(=O)NCCCN(C)C2CCCCC2)c2ccccc2n1`, the activity change was -11.5%.

Turning to `O=C(NCCc1ccco1)c1ccc(OCc2cn3ccccc3n2)cc1`, the activity change is -6.02%.

As to `O=C(Nc1cc(S(=O)(=O)N2CCCCC2)ccc1Cl)C1COc2ccccc2O1` (centres undefined), the activity change is 9.58%.

Turning to `O=[N+]([O-])c1ccccc1Nc1ccc(O)cc1`, the activity change is -6.38%.

Turning to `CC1(C)CCc2cc(S(=O)(=O)N3CCN(c4nc(-c5cccs5)nc5ccccc45)CC3)ccc2O1`, the activity change was -0.147%.

With `CC(=O)c1c(C)n([O-])c2ccccc2[n+]1=O`, the activity change was -80.7% (active).

In the case of `C/C(=N\Nc1nncc2ccccc12)c1ccc(Cl)c([N+](=O)[O-])c1`, the activity change was -7.6%.

As for `COC(=O)CCc1ccccc1S(=O)(=O)N(CCC(=O)OC)Cc1ccccc1`, the activity change is 9.42%.

In the case of `CCOc1ccc(N(C)Cc2cc(=O)oc3ccc(OC)cc23)cc1`, the activity change was 0.548%.

For `CCOCCCNC(=O)C(NC(=O)CNC(=O)c1ccccc1)c1ccc(OC)cc1` (centres undefined), the activity change was -20.4%.

As for `Cc1nn(CCOc2ccc(Br)cc2)c(C)c1[N+](=O)[O-]`, the activity change is -11%.

As to `CCCCNC(=O)Cn1c(SCc2cccc(Cl)c2)nc2ccncc21`, the activity change is 12.3%.

For the compound `Cc1n[nH]c(C)c1S(=O)(=O)N1CCCC(C(=O)NCC2COc3ccccc3O2)C1` (centres undefined), the activity change was 1.3%.

Consider `CCOc1ccc(NC(=O)CSc2nnc3c(n2)[nH]c2ccc(S(=O)(=O)N4CCOCC4)cc23)cc1`, for which the activity change was -27.7%.

Take `CC(Nc1nc(N2CCN(CCO)CC2)nc2ccccc12)c1ccccc1` (centres undefined): the activity change was -93.8% (active).

With `Cc1cc(C)cc(OCC(=O)Nc2cc(NC(=O)COc3cc(C)cc(C)c3)cc(C(=O)O)c2)c1`, the activity change is -12.2%.

As to `COC(=O)[C@]1(C)N[C@H](c2ccc(-c3ccc(Cl)c(Cl)c3)cc2)[C@@H]2C(=O)N(C)C(=O)[C@@H]21`, the activity change is -3.14%.
